Test results: PubChem BioAssay (NCI)
About 83,000 compounds went through this panel and 20% of them were active in at least one assay; those are over-represented in the sample as a whole.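 Cell lines were cultured in 96-well plates, exposed to a single compound concentration, and assessed for percent growth 48 hours later.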 Unmarked numbers belong to inactive results. Activity calls are given as the source filed them. The calls were made as follows: active = growth percent below 10; inactive = the rest.

Legend:
Experiment in all cases: NCI-60 one-dose screen, 48 h (100 = growth as untreated, 0 = no growth, -100 = all killed)
Conditions in all cases: 10 µM unless noted
HCT-15 colon = tested on: HCT-15 colon
HT29 colon = tested on: HT29 colon
SNB-75 CNS = tested on: SNB-75 CNS
SNB-19 CNS = tested on: SNB-19 CNS
U251 CNS = tested on: U251 CNS
SK-MEL-5 melanoma = tested on: SK-MEL-5 melanoma
UACC-62 melanoma = tested on: UACC-62 melanoma
LOX IMVI melanoma = tested on: LOX IMVI melanoma
SK-MEL-28 melanoma = tested on: SK-MEL-28 melanoma
SK-MEL-2 melanoma = tested on: SK-MEL-2 melanoma
EKVX NSCLC = tested on: EKVX NSCLC
SN12C renal = tested on: SN12C renal
UO-31 renal = tested on: UO-31 renal
TK-10 renal = tested on: TK-10 renal
ACHN renal = tested on: ACHN renal
CAKI-1 renal = tested on: CAKI-1 renal
A498 renal = tested on: A498 renal
CCRF-CEM leukemia = tested on: CCRF-CEM leukemia
MOLT-4 leukemia = tested on: MOLT-4 leukemia
PC-3 prostate = tested on: PC-3 prostate

SMILES | growth (HCT-15 colon) | growth (HT29 colon) | growth (SNB-75 CNS) | growth (SNB-19 CNS) | growth (U251 CNS) | growth (SK-MEL-5 melanoma) | growth (UACC-62 melanoma) | growth (LOX IMVI melanoma) | growth (SK-MEL-28 melanoma) | growth (SK-MEL-2 melanoma) | growth (EKVX NSCLC) | growth (SN12C renal) | growth (UO-31 renal) | growth (TK-10 renal) | growth (ACHN renal) | growth (CAKI-1 renal) | growth (A498 renal) | growth (CCRF-CEM leukemia) | growth (MOLT-4 leukemia) | growth (PC-3 prostate)
CCOC(=O)c1cn2ncnc(Oc3ccc(NC(=O)NC4CC4)c(Cl)c3)c2c1C | 81.7% | 95.1% | 83.8% | 89% | 80.7% | 88.7% | 77.8% | 85.4% | 107% | 110% | 89.8% | 79.9% | 65.3% | 113% | 96.4% | 101% | -0.592% (active) | 89.2% | 88.8% | –
COc1ccc(-c2nc3c(c(-c4ccc(Cl)cc4)nn3-c3ccccc3)c(-c3ccccc3)c2C#N)cc1 | 109% | 101% | 85.7% | 103% | 99.6% | 100% | 98.5% | 101% | 108% | 109% | 107% | 105% | 101% | 120% | 107% | 94.8% | 111% | 102% | 102% | –
COc1ccc2c(c1)CC[C@@H]1[C@@H]2CC[C@]2(C)C3C(=CC(COC(C)=O)C4C(=O)N(c5ccc(Cl)cc5)C(=O)C43)C[C@@H]12 (stereo not given in full) | 94.3% | 90% | 90.5% | 110% | 102% | 93.4% | 83.2% | 94% | 106% | 108% | 108% | 101% | 79.1% | 120% | 95.8% | 108% | 108% | 75.5% | 63.9% | –
COc1ccc2[nH]cc(-c3nonc3-c3c[nH]c4ccc(Br)cc34)c2c1 | 19.9% | 5.38% (active) | 58.6% | 62.9% | 42.2% | 78.1% | 56% | -33.4% (active) | 84.1% | – | 29.9% | 67.7% | 36.5% | 49.9% | 38.7% | 24.8% | – | 38.6% | – | 39.8%
CCOC(=O)C(CCN(C)C)c1ccccc1 (stereo not given) | 105% | 92.1% | 81.1% | 105% | 103% | 103% | 102% | 98.3% | 97.8% | 101% | 101% | 99.5% | 90.9% | 95% | 104% | 94.5% | 107% | 93.2% | 116% | –
CCOC(=O)CNC1=C(Cl)C(=O)N(Cc2ccc(Cl)cc2)C1=O | 110% | 105% | 97.9% | 98.6% | 100% | 102% | 104% | 95.9% | 106% | 101% | 100% | 99.1% | 66.6% | 102% | 101% | 95.4% | 90.3% | 102% | 98.2% | –
COC(=O)c1sccc1-c1cc(O)c(C(=O)Nc2ccccc2)s1 | 97.7% | 90% | 72% | 107% | 101% | 102% | 91.2% | 96.6% | 110% | – | 71.9% | 105% | 69.9% | 121% | 94% | 86.4% | – | – | 96.9% | 90.4%
CCN(CC)C(=O)C1=C(C)NC(=O)NC1c1ccc2c(c1)OCO2 (stereo not given) | 105% | 107% | 93.3% | 96.2% | 102% | 101% | 102% | 95.6% | 115% | 108% | 99% | 107% | 81.4% | 100% | 103% | 93.1% | 111% | 104% | 104% | –
C#Cc1cccc(NC(=O)C2CCCCN2C(=O)CCl)c1 (stereo not given) | -54.7% [8.25 µM] (active) | -52.5% [8.25 µM] (active) | -5.47% [8.25 µM] (active) | 20.1% [8.25 µM] | -62.2% [8.25 µM] (active) | -81.7% [8.25 µM] (active) | -84.8% [8.25 µM] (active) | -74.6% [8.25 µM] (active) | 2% [8.25 µM] (active) | – | 19.6% [8.25 µM] | -92.3% [8.25 µM] (active) | -97.3% [8.25 µM] (active) | 9.36% [8.25 µM] (active) | -97.3% [8.25 µM] (active) | -95.5% [8.25 µM] (active) | 58.5% [8.25 µM] | -11.9% [8.25 µM] (active) | -13.7% [8.25 µM] (active) | -7.93% [8.25 µM] (active)
Cc1ccc(S(=O)(=O)N2CCCN(c3nc(-c4ccccc4)nc4nc(-c5ccccc5)oc34)CC2)cc1 | 114% | 120% | 105% | 102% | 104% | 98.9% | 101% | 95.4% | 108% | 103% | 112% | 97.6% | 76.8% | 103% | 103% | 93.2% | 106% | 106% | 95% | –
COC(=O)/C=C1/SC(=Nc2ccc(F)cc2)N(CCc2c[nH]c3ccc(O)cc23)C1=O | 23.6% | 36.7% | 43.2% | 46.6% | 25.6% | 44.9% | 23.5% | -10.7% (active) | 51.8% | -0.819% (active) | 55.9% | 42.5% | 46.4% | 84% | 33.8% | – | 49.8% | 3.69% (active) | 0.14% (active) | –
CN(C)CCC(=O)C1CC1 | 106% | 99.3% | 102% | 96% | 102% | 106% | 99.2% | 99% | 107% | 111% | 111% | 98.9% | 75.9% | 113% | 103% | 102% | 106% | 103% | 96.9% | –
O=C(Nc1cccnc1Nc1ccccc1)c1cn(Cc2cccc(Oc3ccccc3)c2)nn1 | 30.5% | 38.2% | 47.6% | 64.5% | 54.4% | 26.6% | 32.8% | 37% | 55.1% | – | – | 56.7% | 51.8% | 82.1% | 76.6% | 69.6% | 45.3% | 47.4% | – | 49.3%
CSc1nc2ccc(C)cc2cc1/C=C1/C=C(c2ccccc2)NC1=O | 57.4% | 57.6% | 26.4% | 67.3% | 16.3% | 80.4% | 71.9% | 45.3% | 79.1% | 89.5% | 61.4% | 32.6% | 12.8% | -6.59% (active) | -52.8% (active) | 5.73% (active) | 41.7% | 48.3% | 44.1% | –
NC(=O)c1ccccc1OCC(=O)Nc1ccc(Cl)c(Cl)c1 | 102% | 113% | 83.3% | 93.2% | 97.3% | 99.9% | 83.3% | 108% | 107% | 107% | 92.2% | 101% | 84.1% | 143% | 89.3% | 70.6% | 93.7% | 92.3% | 89% | –
O=CCCCOCc1ccccc1 | 98.5% | 97.2% | 87.8% | 100% | 104% | 100% | 95.2% | 99% | 112% | 104% | 95.6% | 98.8% | 95% | 97.7% | 101% | 98.1% | 85.8% | 104% | 103% | –
O=C1CCCCN1c1ccc(C2=NCCCN2)cc1 | 101% | 87.6% | 55% | 89.2% | 79.3% | 97.5% | 90.3% | 87.7% | 91.4% | 111% | 97.8% | 92.9% | 79.1% | – | 95.7% | 100% | 93.7% | 116% | 80% | –
